These results are taken from PubChem BioAssay AID624416 (The Scripps Research Institute Molecular Screening Center, 2012).

About 1,500 (0.42%) of roughly 360,000 compounds were called active. The sample holds actives, similar compounds and a random draw of the others, so the mix is not that of the screen. Values without a mark were called inactive. Cut-off read from the data, not from the text of the source: active = inhibition above about 8.5%; inactive = the rest.

This assay has as its system HIV-1 gp120 / PG9 antibody interaction. Put plainly: binders of HIV-1 gp120 antibody PG9, primary screen, biochemical, TR-FRET (AID 624416). To be noted: TR-FRET gp120-PG9 antibody binding; at 6.7 µM; stronger effect = higher value.
One may read the inhibition as the relative decrease from the control value, in per cent. Regarding `CN(C)C(=O)N1CCN(C(=O)[C@@H](Cc2ccccc2)NC(=O)[C@H]2O[C@@H](n3ccc(N)nc3=O)[C@H](O)[C@@H]2O)CC1`, the inhibition was -2.32%.

As to `Cc1ccc(-n2ncc3c2ncn2nc(-c4ccco4)nc32)c(C)c1`, the inhibition was 1.54%.

For `Cc1c(C)n2c(SCC(=O)N3CCCC3)nnc2[nH]c1=O`, the inhibition is -1.7%.

Turning to `CC1(C)OC(=O)C2=C(CC(CCc3ccccc3)OC2c2ccc(Cl)cc2)O1` (configuration not stated), the inhibition was 1.11%.

With `Cc1nc(N2CCN(c3ccccn3)CC2)c2c(C)c(C(=O)Nc3ccc(F)c(Cl)c3)sc2n1`, the inhibition is -0.31%.

As to `COc1ccc(Cl)cc1NC(=O)Cn1nc(-c2ccc(C)cc2)n(C)c1=S`, the inhibition was 11% (active).

As to `COc1ccc(C(=O)COC(=O)C(O)c2ccccc2)c(OC)c1` (configuration not stated), the inhibition was -2.12%.

As to `COc1ccc(CCNC(=O)CSc2nc(C)nc3c2oc2ccccc23)cc1OC`, the inhibition is -0.52%.

For the compound `O=C(COC(=O)c1cccc(Cl)c1)Nc1ccc2[nH]c(=O)[nH]c2c1`, the inhibition is 0.75%.

As to `CC(NS(=O)(=O)c1ccc(Cl)cc1)C(=O)Nc1ccc2c(c1)OCCO2` (configuration not stated), the inhibition is 0.53%.

Regarding `CC1CCCN(c2cccc3c2S(=O)(=O)N(Cc2ccc(F)cc2)[C@@H](C)[C@H](c2ccccc2)O3)C1` (some centres not stated), the inhibition is 0.43%.

On to `Cc1cc(Br)ccc1NC(=O)c1sc2ncn(CC(=O)N3CCN(c4ccccn4)CC3)c(=O)c2c1C`, for which the inhibition is 11.3% (active).

As to `C[C@H](CO)N1C[C@H](C)[C@@H](CN(C)C(=O)Nc2ccccc2F)OCc2cn(nn2)CCCC1=O`, the inhibition is 0.59%.

As to `O=C(NCc1ccc2c(c1)OCO2)c1c(O)nc2sccn2c1=O`, the inhibition is -1.43%.

With `COc1ccc(CCNC(=O)C2CCN(c3nn4c(=O)cc(C)nc4s3)CC2)cc1OC`, the inhibition is 2.38%.

As to `C=CCOc1cccc(C2C(C(=O)c3ccc(C)o3)=C(O)C(=O)N2CCCn2ccnc2)c1` (configuration not stated), the inhibition was 11.1% (active).

Regarding `O=C(C1=C(O)C(=O)N(Cc2ccccc2)C1c1ccco1)c1ccco1` (configuration not stated), the inhibition is 17.9% (active).

Regarding `CC(C)OCCCNC(=O)c1cc(Sc2ccc(F)cc2)nc2ccccc12`, the inhibition was 17.2% (active).

In the case of `CC(=O)C1=C(C)N(Cc2ccc(Cl)cc2)C(=S)NC1c1ccc(F)cc1` (configuration not stated), the inhibition was -2.38%.

On to `O=S1(=O)c2c(cccc2N2CCCC2)O[C@H](COCc2ccccc2)CN1C1CC1`, for which the inhibition was -1.25%.

For `Cc1[nH]c2ccccc2c1CC(=O)Nc1ccc(Nc2cccnc2)c(-c2cccc(Cl)c2)c1`, the inhibition is 0.12%.

Take `Cc1cccc(NC(=O)Cc2ccc(Br)cc2)n1`: the inhibition was 1.95%.

Turning to `COCc1[nH]nc2c1C(c1ccccc1)N(c1ccccc1)C2=O` (configuration not stated), the inhibition was 0.32%.

Regarding `O=C(NCc1cccnc1)c1cccnc1Sc1ccc(Cl)cc1`, the inhibition was 0.54%.

For the compound `CC(C)CNc1cccc2c1S(=O)(=O)N[C@H](C)CO2`, the inhibition is -0.69%.

For the compound `C=CC[C@]12C[C@@]3(O[C@H](c4ccc(C(F)(F)F)cc4)N=C3C[C@H](c3ccc(OC)cc3)[C@H]1C)N(C1CCN(Cc3ccccc3)CC1)C2=O`, the inhibition was -1.53%.

Regarding `COc1ccc2ccccc2c1CNc1nnnn1C`, the inhibition was 0.54%.

On to `COc1cc(N)c(Cl)cc1C(=O)OCC(=O)c1ccc2c(c1)NC(=O)CO2`, for which the inhibition was -0.01%.

As for `COC(=O)Cc1nnn2c1[C@H](C)[C@H](c1ccccc1[N+](=O)[O-])OCC2`, the inhibition is 0.5%.

On to `CCOC(=O)Cc1csc(NC(=O)CSc2nnc(-c3cccnc3)n2Cc2ccco2)n1`, for which the inhibition is -0.33%.

For the compound `O=C(COC(=O)c1ccc2c(c1)OCCO2)NCc1ccccc1Cl`, the inhibition is 9.13% (active).

On to `C=CCn1c(CCNC(=O)c2cccs2)n[nH]c1=S`, for which the inhibition was -0.83%.

Turning to `COc1ccccc1CCn1cnc(-c2ccccc2)c1C(C)C`, the inhibition was 2.18%.

With `O=C1C(=O)N(CCCN2CCOCC2)C(c2ccc([N+](=O)[O-])cc2)/C1=C(\O)c1ccc2c(c1)OCCO2` (configuration not stated), the inhibition is -1.43%.

For `O=C(NCc1ccccc1)[C@@H]1CCCN1C(=O)[C@@H](NS(=O)(=O)c1ccc(F)cc1F)C1CCCCC1`, the inhibition is -0.43%.

As to `O=C(NCCOc1ccccc1)c1ccccc1F`, the inhibition was -0.63%.

`CCN(CC)S(=O)(=O)c1cc(C(=O)Nc2ccccn2)ccc1C`: the inhibition was -1.5%.

On to `Fc1cc(F)c2nc(Nc3nc4c(F)cccc4s3)sc2c1`, for which the inhibition was 12.7% (active).

Turning to `O=C(COC(=O)c1cccc(Cl)c1Cl)NC1CCCCCC1`, the inhibition is -0.6%.

Regarding `COc1cccc(CNC(=O)[C@H]2CCCN2C(=O)[C@H]2CCCN2C(=O)C2CCCCC2)c1`, the inhibition is 1.65%.

In the case of `COc1cccc(NS(=O)(=O)c2ccc3[nH]cc(C(=O)NCCCOC(C)C)c(=O)c3c2)c1`, the inhibition is 10.3% (active).

Regarding `Nc1[nH]c(C(=O)c2ccc(Br)cc2)c(-c2ccc3c(c2)OCO3)c1C(=O)NCCc1c[nH]c2ccccc12`, the inhibition is 0.87%.

`CCC(C)C(=O)Nc1cc([N+](=O)[O-])ccc1Cl` (configuration not stated): the inhibition is -4.15%.

`CCCOc1ccc(C2C(C(=O)c3ccc(C)o3)=C(O)C(=O)N2CCCn2ccnc2)cc1` (configuration not stated): the inhibition is 54.6% (active).

Consider `O=C1COc2ccc(C(=O)COC(=O)c3cccnc3Cl)cc2N1`, for which the inhibition is -1.31%.

Turning to `CC1Cc2cc(/C(O)=C3\C(=O)C(=O)N(CCN4CCOCC4)C3c3ccccc3F)ccc2O1` (configuration not stated), the inhibition was 13.2% (active).

In the case of `CC[C@H](C)[C@H]1CNC(=O)C(=O)N1CC1CCN(CCc2ccc(OC)c(OC)c2)CC1`, the inhibition was -1.11%.

On to `CC(=O)c1sc2nc(SCC(=O)N3CCCCC3)[nH]c(=O)c2c1C`, for which the inhibition was 21.1% (active).

Regarding `COCCCNc1nc2c(-c3cccc(C(F)(F)F)c3)nnn2c2ccccc12`, the inhibition was 0.39%.

On to `N#Cc1ccc(OCCCN2CCC(C(O)(c3ccccc3)c3ccccc3)CC2)c(F)c1`, for which the inhibition was 1.27%.

With `CCCCOCC1CN(CCCC)S(=O)(=O)c2c(Oc3ccc(F)cc3)cccc2O1` (configuration not stated), the inhibition is -0.05%.

Consider `NS(=O)(=O)c1ccc2nc(NC(=O)CS(=O)(=O)c3ccc(F)cc3)sc2c1`, for which the inhibition was -0.8%.

With `COc1ccc(C2=CN(Cc3ccccc3)C(c3ccc(OC)cc3)CC2=O)cc1` (configuration not stated), the inhibition was 4.38%.

Regarding `CN1CCCCC(NC(=O)C(C)(C)C)C1=O` (configuration not stated), the inhibition is -1.72%.

In the case of `Cc1noc(C)c1NC(=O)Nc1ccc2c(c1)C(=O)N([C@H](C)CO)C[C@H](C)[C@H](CN(C)Cc1ccncc1)OCCCC[C@@H](C)O2`, the inhibition was 0.19%.

As to `COc1cccc(NC(=O)N(C)C[C@@H]2OCc3cn(nn3)CCCC(=O)N([C@@H](C)CO)C[C@H]2C)c1`, the inhibition is 0.85%.

`CC(C)[C@@H](C)/C=C/[C@@H](C)[C@H]1CC[C@@H]2[C@]1(C)CCC1[C@]23C=C[C@]2(C[C@@H](O)CC[C@]12C)N(c1ccc([N+](=O)[O-])cn1)O3` (some centres not stated): the inhibition was -1.14%.

In the case of `Cc1cc(Br)ccc1NC(=O)c1cnc(N2CCN(c3ccccn3)CC2)c2ccccc12`, the inhibition is -0.94%.

In the case of `Cc1ccc(N)cc1CN1CCN(c2ncc(Cc3ccccc3)cn2)CC1`, the inhibition is -3.21%.

Regarding `O=C(Nc1cccc(S(=O)(=O)Nc2ccc(Cl)cc2)c1)c1ccc2c(c1)OCCO2`, the inhibition is 9.35% (active).

Take `CSc1nc2c(c(=O)[nH]1)C(c1cccc(Cl)c1Cl)CC(=O)N2` (configuration not stated): the inhibition was -0.61%.

As for `Cc1nc2nc(SCC(=O)Nc3cccc(F)c3)[nH]c2cc1Br`, the inhibition was -0.51%.

Consider `NC(=O)c1ncn([C@@H]2O[C@H](C(=O)O)[C@@H](O)[C@H]2O)n1`, for which the inhibition was -0.47%.

Consider `O=C(COC(=O)c1cc2c(s1)CCCC2)NCc1ccccc1Cl`, for which the inhibition is -0.89%.

On to `Cc1nc2nc(SCC(=O)c3ccccc3)[nH]c2cc1Br`, for which the inhibition is 29.2% (active).

`CCCCCCCCN1C(=O)[C@@H](CC(=O)NCc2ccc(C)o2)C[C@@]2(C(=O)OC)C1=C[C@H](C(C)(C)C)O[C@@H]2C`: the inhibition is 0.05%.

For `O=S1(=O)c2c(cccc2N2CCCCC2)O[C@H](COCc2ccccc2)CN1C1CC1`, the inhibition is -1.69%.

Take `COC(=O)C(C(=O)OC)c1ccccc1NS(=O)(=O)c1cccc2ccccc12`: the inhibition was 0.18%.

`CCOC(=O)Cn1c2c(n(-c3ccc(F)cc3)c1=O)C=C(c1ccccc1)[C@@H](C)C(C(=O)N(C)C1CCCCC1)=C2`: the inhibition is 1.82%.

As for `COC(=O)[C@]12C[C@H](CC(=O)NCCc3ccccc3OC)C(=O)N(Cc3ccccc3)C1=C[C@H](C(C)C)O[C@@H]2C1CC1`, the inhibition is -0.91%.

As for `COC(=O)C1=C(C)N(Cc2ccc(F)cc2)C(=S)NC1c1cccc(Cl)c1` (configuration not stated), the inhibition is -0.02%.

For `COCCNC(=O)c1cc2c(Br)ccc(Br)c2nc1N`, the inhibition was 9.73% (active).

For the compound `CCc1ccc(C(=O)CSc2nnc(C)c(=O)[nH]2)cc1`, the inhibition was -0.93%.

For the compound `Nc1[nH]c(C(=O)c2ccccc2)c(-c2ccc(Cl)cc2Cl)c1C(=O)c1ccccc1`, the inhibition is 0.83%.

As to `COc1ccc(CC(=O)Nc2ccc(-c3nnc(-c4ccccc4)o3)cc2)cc1`, the inhibition is 9.44% (active).

In the case of `CCCC(=O)Nc1cc(OCC)c(NC(=O)NC2CCCCC2)cc1OCC`, the inhibition was -1.64%.

As for `COc1ccc(S(=O)(=O)N2CCC(C(=O)N3CCCC3)CC2)cc1C`, the inhibition was -0.08%.

In the case of `O=C(O)CCCCCNc1ncnc2ccc(Br)cc12`, the inhibition was 18.3% (active).

`COCCCNC(=O)C[C@H]1C[C@@]2(C(=O)OC)C(=C[C@H](C(C)(C)C)O[C@@H]2C)N(Cc2ccc3c(c2)OCO3)C1=O`: the inhibition is 0.35%.

On to `Cc1ccc(C)c(CN2CCC(CNC(=O)C3CCCN(c4ncnc5c4nc4n5CCCCC4)C3)CC2)c1` (configuration not stated), for which the inhibition was -0.22%.

Take `CCCCCCNC(=O)CSc1nccn1Cc1ccccc1`: the inhibition is 0.53%.

Take `COC(=O)C1=C(C)N(Cc2ccc(C(F)(F)F)cc2)C(=NCc2ccc(C(F)(F)F)cc2)NC1c1cccc(Cl)c1` (configuration not stated): the inhibition was -0.79%.
